Giardia kill: kills Giardia lamblia. activity change, % at 7.66 µM, hits read low. AID 540267. 0.15% of 340,000 active. Giardia lamblia trophozoite viability; in the data active = activity change below about -80%; inconclusive = between about -30% and that limit;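 also: parasites exposed to compound for two days anaerobically before the ATP read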
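Giardia lamblia trophozoites (100 cells/well) were incubated with compounds for 48 h at 37 deg C under anaerobic conditions. Viability was read as ATP content by one-step luminescence after 15-30 min at room temperature.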
USP1-UAF1 inh: inhibitors of human USP1/UAF1 deubiquitinase; O94782; recombinant USP1/UAF1, Ub-Rhodamine cleavage fluorescence; Potency, µM (titrated, usually from 57.1 µM), for inactives: at the top dose activity change, negative = inhibition, actives largely listed as inhibitors; 0.23% of 390,000 active; active = well fitted inhibition curve with a large enough effect; inconclusive = small, poorly fitted or top-dose-only effect; inactive = no such curve, though single readings can be large or run the other way; also: potency is read from the fitted curve at half-maximal effect; nearly all actives have a fitted effect of over 60% in size
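High-throughput fluorogenic screen: 1nM USP1/UAF1 complex, Ub-Rho substrate 150nM final, 50mM HEPES pH 7.8 with 0.5mM EDTA, 0.1 mg/ml BSA, 1mM TCEP and 0.01% Tween-20.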
hERG WT inh: inhibitors of human wildtype KCNH2 potassium channel | Q12809 | U2OS, BacMam KCNH2, thallium flux FluxOr; stronger effect = lower value | activity change, % at 1.84 µM | 0.37% of 340,000 active;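 active = maximum activity change below -70%; inconclusive = maximum activity change between -70% and -50%; inactive = maximum activity change above -50%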
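U2OS cells transduced with wild-type KCNH2 virus are loaded with FluxOr dye for 45 min, and thallium flux is measured in kinetic reads before and after stimulation buffer. Rate constants are normalized to DMSO controls.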
KCNH2 3.1 block: inhibitors of human KCNH2 3.1 potassium channel isoform. U2OS KCNH2 3.1, thallium flux FluxOr; stronger effect = lower value. activity change, % (tested at about 1.8 µM). 0.95% of 340,000 active;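 active = maximum activity change below -70%; inconclusive = maximum activity change from -70% to -50%; inactive = maximum activity change above -50%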;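 also: thallium influx rate constant from kinetic fluorescence after stimulation buffer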
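We transduce U2OS cells with the mutant 3.1 virus, culture them overnight, load FluxOr with Red40 quencher for 45 min, then add stimulation buffer and read kinetically for 2 min to derive a normalized rate constant.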
Coupling enz: inhibits coupling enzyme system, counter-screen for aldolase hits; activity change, negative = inhibition, % at 58.2 µM, hits read low; 0.67% of 290,000 active; coupling enzyme system counterscreen, AmpLite Red fluorescence; AID 2472; in the data active = activity change below about -30%
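Fluorescence at 525 nm excitation and 598 nm emission measured inhibition of the coupled detection system without aldolase. Compounds (at 57.5 uM final) were preincubated 10 min at room temperature with coupling enzyme reagent before a 20 min substrate/AmpLite Red step.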
* hit, by the source's call; ? = inconclusive; nt = no result given; ! = repeats disagree. Only some compounds are listed: those with a hit (about 1.7% of all), similar ones and a draw of the others. % is scaled to controls: 0 for no effect and ±100 for the full control effect.

SMILES	Giardia kill	USP1-UAF1 inh	hERG WT inh	KCNH2 3.1 block	Coupling enz
O=C1c2cccc3cccc(c23)C(=O)C1(O)O	6.1	-26.5%	4.3	-19.9	nt
CCOc1ccc(NC(=O)CSc2nc3c(oc4ccccc43)c(=O)n2CCOC)cc1	nt	-3.8%	nt	nt	nt
O=C1c2cccc3c(N4CCCCC4)ccc(c23)C(=O)N1c1ccc(O)cc1	-18.6	?	0.7	-7.2	0.7
O=C(Nc1ccnn1C1CCN(CC2CC=CCC2)CC1)c1ccccc1Cl (configuration not stated)	-6.5	-21.4%	23.4	-78.7*	1.6
O=C(CN1CCN(Cc2ccc3c(c2)OCO3)CC1)Nc1ccc2c(c1)OCO2	4.3	-10.0%	18.0	?	1.5
O=C(Nc1ccc([N+](=O)[O-])cn1)c1cc(-c2cccc(Br)c2)nc2ccccc12	0.0	-6.1%	-7.2	-80.7*	-2.1
Cc1nc(NC2CCCCC2)c2nc(-c3ccccc3)n(C(C)CN(C)C)c2n1 (configuration not stated)	nt	nt	nt	nt	1.6
CC(C)OCCCNC(=O)CCCn1c(SCC(=O)c2ccc(Br)cc2)nc2c(sc3ccccc32)c1=O	nt	-0.6%	nt	nt	nt
Cn1cc(S(=O)(=O)c2ccccc2)c(=O)c2cc(F)c(N3CCCCCC3)cc21	nt	-23.6%	nt	nt	nt
CCCCCCCN1C2=NCCCN2c2ccccc21	1.4	-19.4%	-13.8	-80.2*	4.0
O=C(Cn1nnc(-c2ccccc2F)n1)N1CCCCC1	18.3	-20.5%	-7.4	-133.8*	2.7
O=C(NCCCN1CCc2ccccc2C1)Nc1ccc(Cl)cc1	-7.2	-5.0%	-5.9	-87.1*	4.6
CNC(=S)N/N=C/c1ccc(-c2cccc(C(=O)O)c2)o1	-15.3	-12.8%	5.9	-23.8	0.2
COc1cc2c(C#N)c(N3CCN(C)CC3)nc(N)c2c(N)n1	nt	nt	nt	nt	-13.3
COc1ccc(-c2nc3scc(CCNS(=O)(=O)c4ccccc4F)n3n2)cc1	nt	-24.8%	nt	nt	nt
O=C(NCCN1CCN(c2ccccc2F)CC1)c1cccn2c(=O)c3ccccc3nc12	5.3	-13.7%	-13.8	-79.4*	0.8
O=C(Cn1nc(C(F)(F)F)c2c1CCCC2)Nc1cccc(Cl)c1	nt	-13.7%	nt	nt	nt
COc1cc(/C=N/NC(=O)C(=O)/C=C2\NC3(CCCC3)Cc3ccccc32)ccc1O	-8.8	?	2.7	-26.0	-0.3
CCOc1cc(-c2nc(-c3ccc(-c4ccccc4)nc3OCC)no2)cc(OCC)c1OCC	nt	-17.3%	nt	nt	nt
COC(=O)C1CCN(C2=C(NS(=O)(=O)c3ccc(Cl)cc3)C(=O)c3ccccc3C2=O)CC1	-5.5	?	2.3	20.1	-25.0
COC(=O)CCC(=O)OC1(C)C(=O)C2=COC(c3ccc(OC)cc3)=CC2=C(Br)C1=O (configuration not stated)	-3.0	?	1.9	16.4	0.7
C=CC(C1=CC(=O)C(OC)=CC1=O)c1ccc(OC)cc1 (configuration not stated)	nt	nt	nt	nt	-40.0*
COc1ccc(SC[C@H](CC(C)C)N2CCN(CCc3ccccc3)CCC2=O)cc1	-2.5	-20.6%	-75.0*	-106.2*	4.0
O=c1c(/C=N/Nc2ccccc2)c(Sc2nnnn2-c2ccccc2)nc2ccccn12	8.7	3.16µM*	?	-11.5	-2.1
COCCn1c(-c2ccc(F)cc2)nc2oc3cc(OC)ccc3c(=O)c2c1=O	2.6	-18.0%	-1.9	-90.8*	2.4
SMILES	Giardia kill	USP1-UAF1 inh	hERG WT inh	KCNH2 3.1 block	Coupling enz
COc1cc(CN(C)CCc2ccccc2)ccc1OCc1ccccc1	8.7	-13.2%	73.4	-95.5*	1.1
OCC1(CCc2ccccc2)CCN(Cc2cc(F)ccc2-n2cccn2)CC1	18.8	-18.3%	-28.1	-99.4*	4.0
CN1CCNC(=O)C1CC(=O)O (configuration not stated)	7.3	-7.7%	20.1	16.3	-0.6
NC(=O)C1CCN(C(=O)N2c3ccccc3Sc3ccccc32)CC1	5.2	-3.5%	10.6	-2.1	-8.5
O=C(Nc1ccc(N=Nc2ccccc2)cc1)c1ccccc1Cl	-9.2	-13.8%	-3.2	-97.7*	-0.7
COc1ccccc1C1N=C(Nc2nc3ccccc3o2)NC2=C1C(=O)CC(C)(C)C2 (configuration not stated)	4.3	nt	nt	nt	nt
O=c1cc(-c2cccc(O)c2O)oc2ccccc12	nt	nt	nt	nt	-13.9
CSc1ccc(CN2CCCC(CNC(=O)c3ccc(F)cc3)C2)cc1 (configuration not stated)	14.2	-6.6%	0.4	-78.2*	1.3
COc1cc(C(=O)ON=C2C=C(C)C(=O)C(C)=C2)cc(OC)c1OC	-7.0	-4.7%	2.2	4.3	-25.6
O=C(Cn1cc(S(=O)(=O)Cc2cccc(Cl)c2)c2ccccc21)NCc1ccccc1Cl	nt	-0.9%	nt	nt	nt
Cc1cc(NC(=O)c2ccc3c(c2)OCCO3)no1	-80.0*	-1.8%	-5.8	2.1	-2.8
Nc1nonc1-n1nnc(C(=O)N/N=C/c2ccc(OCc3ccccc3)cc2)c1CN1CCCCC1	-10.1	-11.2%	6.4	-98.1*	-0.4
O=[N+]([O-])c1ccc(S(=O)(=O)NCCN2CCOCC2)cc1	9.3	-14.4%	22.1	5.1	0.8
O=C(NCCCn1ccnc1)/C(=C\c1ccc(Br)cc1)NC(=O)c1ccccc1F	-8.2	-9.3%	-129.1*	-110.7*	nt
Cc1cccc(-n2nc([N+](=O)[O-])c(=NCc3cccnc3)n2O)c1	-87.5*	0.4%	-8.7	9.1	2.0
CCCCCC(=O)N/N=C/c1ccc([N+](=O)[O-])o1	-103.0*	-16.0%	8.9	-16.2	-2.7
Cc1ccccc1NCC(=O)N/N=C/c1ccc([N+](=O)[O-])cc1	-11.9	-19.3%	-12.4	-111.8*	6.3
Cc1ccc(C)c(NC(=O)C(OC(=O)c2ccc(NC(=O)CC#N)cc2)c2ccccc2)c1 (configuration not stated)	1.6	-21.2%	-0.3	-70.8*	nt
CCCCC1=CC2=CC(=O)C(C)(OC(=O)CC)C(=O)C2=CN1C(CO)CO (configuration not stated)	20.9	?	0.6	9.1	-42.3*!
Cc1cccc(CN2CC34C=CC(CC3S2(=O)=O)O4)c1 (configuration not stated)	3.3	nt	nt	nt	3.0
CCOc1cc(-n2nc(C)c(C#N)c2N)nc(SC)n1	nt	nt	nt	nt	0.1
CC(=O)Oc1ccccc1C1C[C@]2(C)CC(=O)NC2N1C(C)=O (some centres not stated)	-9.8	-17.1%	2.3	-106.9*	0.2
O=S(=O)(Nc1cccc2cccnc12)c1ccccc1O	nt	nt	nt	nt	-36.9*
Cc1cc(NC(=O)CCN2CCN(C/C=C/c3ccccc3)CC2)ccc1Br	-1.2	-15.7%	-24.9	-107.8*	-0.6

Screens: PubChem BioAssay, National Center for Advancing Translational Sciences (NCATS)
